# Results filed as inconclusive are left out. Entries that show only a call come without a potency. Values without a mark were called inactive. The source made the active and inactive calls. Calls come from the whole dose curve; as a rule, active = well fitted curve in the direction sought with a large enough effect; inconclusive = small, poorly fitted or top-dose-only effect, or another doubt; inactive = no such curve, though single readings can be large; an effect the other way counts as inactive or inconclusive.
# Legend:
# Tov-21-G = test: Primary qHTS to identify gynecologic anti-cancer compounds using libraries of approved drugs and bioactive compounds (AID 1345084); details: Gynecologic cancer cell panel viability, ATPlite luminescence, 48 h; series mostly up to 57.5 µM; note: nearly all actives have a fitted effect of over 55% in size
# Procedure, shortened: (§1)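 ATP-based viability (ATPlite), 1,000 cells/well, 16 h pre-incubation, 48 h compound at 37 C, 5% CO2, 15 min RT before read.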
# [1] = qHTS assay to identify inhibitors of the type 1 interferon - major histocompatibility complex class I in skeletal muscle: Counter screen cell viability and HiBit confirmation (AID 1347412); details: iHSKM muscle cells + IFN-b, HiBiT or CellTiter-Glo, 24 h; for activity change, negative = inhibition: Viability, at 45.9 µM (top of the series); for Potency: HiBiT; for all read-outs here: nearly all actives have a fitted effect of over 60% in size
# Procedure, shortened: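 Human myoblast knock-in line, 4.0 ng/ml IFN-beta stimulation, 24 h compound treatment. Endpoints: HiBiT lytic luminescence (HLA-B level) and CellTiter Glo (ATP). Dosing 12 concentrations, 3-fold steps, 46 uM highest final.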
# Tov112D = test: Primary qHTS to identify gynecologic anti-cancer compounds using libraries of approved drugs and bioactive compounds (AID 1345084); details: Gynecologic cancer cell panel viability, ATPlite luminescence, 48 h; series mostly up to 57.5 µM; note: nearly all actives have a fitted effect of over 55% in size
# Procedure, shortened: as §1
# Potency is the fitted concentration of half-maximal effect.
structure (smiles),measurement,setting,value
C=CC(=O)Nc1ccc2ncnc(Nc3cccc(Br)c3)c2c1,Potency,Tov-21-G,10 µM (active)
same,"activity change, negative = inhibition",[1],-0.162%
C=C1C(=O)O[C@@H]2/C=C(\CO)CC/C=C(/C=O)C[C@H](O)[C@@H]12,Potency,Tov-21-G,28.2 µM (active)
same,Potency,Tov112D,inactive
C=C1C(=O)OC[C@@H]1C/C=C(\C)CC1CC(C)C(=O)O1 (stereo not given in full),Potency,Tov-21-G,inactive
same,Potency,Tov112D,inactive
N#Cc1cc(-c2ccnc(Nc3ccc(N4CCOCC4)cc3)n2)ccc1OC1CCOCC1,Potency,Tov-21-G,inactive
same,Potency,Tov112D,inactive
COc1cc(/C=C2\CCCN([C@@H](C)c3ccc(F)cc3)C2=O)ccc1-n1cnc(C)c1,Potency,Tov-21-G,inactive
same,Potency,Tov112D,inactive
CC(NC(=O)Cc1cc(F)cc(F)c1)C(=O)NC1C(=O)N(C)c2ccccc2-c2ccccc21 (stereo not given),Potency,Tov-21-G,inactive
same,Potency,Tov112D,inactive
CN(C)CCN(Cc1ccccc1)C(=O)c1cc(-c2ccc(F)cc2)n2nc(C(C)(C)C)cc2n1,Potency,Tov-21-G,inactive
same,Potency,Tov112D,inactive
COc1cc(OC)c2c(=O)[nH]c(-c3cc(C)c(OCCO)c(C)c3)nc2c1,Potency,Tov-21-G,inactive
same,Potency,Tov112D,inactive
COc1cc2ncc(-c3ccccc3)nc2cc1OC,Potency,Tov112D,inactive
C=CC(=O)Nc1cc(-n2c(=O)ccc3cnc4ccc(-c5ccc(NS(C)(=O)=O)cc5)cc4c32)ccc1C,Potency,Tov112D,inactive
O=C(Nc1ccc(N2C(=O)[C@@H]3[C@H](C2=O)[C@@H]2C=C[C@H]3C2)c(Cl)c1)c1ccccn1,Potency,Tov112D,inactive
CC(=O)O[C@H]1CC2C(COC(=O)CC(C)C)=CO[C@@H](OC(=O)CC(C)C)C2[C@]12CO2 (stereo not given in full),Potency,Tov-21-G,inactive
same,Potency,Tov112D,inactive
CCn1c2ccccc2c2cc(Nc3ccnc(NCCCN4CCOCC4)n3)ccc21,Potency,Tov-21-G,inactive
same,Potency,Tov112D,inactive
Cc1[nH]c(/C=C2\C(=O)Nc3cc(-c4ccccc4)ccc32)c(C)c1CCC(=O)O,Potency,Tov112D,inactive
CC(=O)NC(C(=O)O[C@H]1CCC(C)(C)[C@@H]2CC=C3C(=O)OCC3(O)[C@@]12C)C(C)C (stereo not given in full),Potency,Tov-21-G,inactive
same,Potency,Tov112D,inactive
N#Cc1cnc2c(Cl)cc(NCc3cn(CCN4CCCCCC4)nn3)cc2c1Nc1ccc(F)c(Cl)c1,Potency,Tov-21-G,inactive
same,Potency,Tov112D,inactive
Oc1cccc(C2NC(=S)Nc3cccc(F)c32)c1 (stereo not given),Potency,Tov112D,10 µM (active)
CC1(C(=O)Nc2ccc(F)nc2)CCCN1c1nc(Nc2cc(C3CC3)[nH]n2)c2cccn2n1 (stereo not given),Potency,Tov-21-G,14.1 µM (active)
same,Potency,Tov112D,inactive
Fc1ccc2[nH]ccc2c1-c1nc(N2CCOCC2)c2sc(CN3CCN(CC4CC4)CC3)cc2n1,Potency,Tov-21-G,inactive
same,Potency,Tov112D,inactive
Cc1ccc(NC(=O)N2CCN(c3nc(N)nc4sc(-c5cccnc5)nc34)CC2)cc1,Potency,Tov-21-G,inactive
same,Potency,Tov112D,inactive
FC(F)(F)c1ccc(/C=C/c2nc(COc3ccc(CCCCn4ccnn4)cc3)co2)cc1,Potency,Tov-21-G,inactive
same,Potency,Tov112D,inactive
C=C1C(=O)OC2CC(C)=C(C(C)CCCOC(C)=O)C(OC(=O)CC(C)CC)C12 (stereo not given),Potency,Tov112D,inactive
Cc1[nH]c2ccccc2c1CCNCc1ccc(/C=C/C(=O)NO)cc1,Potency,Tov-21-G,0.708 µM (active)
same,Potency,Tov112D,0.316 µM (active)
same,Potency,[1],0.0625 µM (active)
same,"activity change, negative = inhibition",[1],-25.2%
CN(C)CC1CCn2c(c(C3=C(c4cn(C)c5ccccc45)C(=O)NC3=O)c3ccccc32)C1 (stereo not given),Potency,Tov112D,inactive
C=C1/C(=C/C=C2\CCC[C@]3(C)[C@@H]([C@H](C)CC[C@@H](O)C(C)(C)O)CC[C@@H]23)C[C@@H](O)C[C@@H]1O,Potency,Tov112D,inactive
CCCc1cc(C)[nH]c(=O)c1CNC(=O)c1cc(-c2ccc(N3CCN(C(C)C)CC3)nc2)cc2c1cnn2C(C)C,Potency,Tov-21-G,inactive
same,Potency,Tov112D,inactive
O=C1Nc2nc(-c3c(O)cccc3OCC3CC3)cc([C@@H]3CCCNC3)c2CO1,Potency,Tov-21-G,14.1 µM (active)
same,Potency,Tov112D,22.4 µM (active)
same,Potency,[1],7.01 µM (active)
same,"activity change, negative = inhibition",[1],-25%
CCN1CCN(Cc2ccc(C(=O)Nc3ccc(C)c(Oc4ccc5c(c4)CC(=O)N5)c3)cc2C(F)(F)F)CC1,Potency,Tov-21-G,inactive
same,Potency,Tov112D,inactive
C=CC(=O)N1CCCC(n2nc(-c3ccc(Oc4ccccc4)cc3)c3c(N)ncnc32)C1 (stereo not given),Potency,Tov112D,inactive
COc1cc([C@H]2O[C@H](c3cc(OC)c4c(c3)OCO4)[C@H](C)[C@H]2C)cc(OC)c1OC,Potency,Tov-21-G,inactive
same,Potency,Tov112D,inactive
NC(=O)c1cnc(N[C@@H]2CCCC[C@H]2N)nc1Nc1cccc(-n2nccn2)c1,Potency,Tov112D,inactive
C=C1C(=O)O[C@@H]2/C=C(\CO)CC/C=C(/C=O)C[C@@H](O)[C@@H]12,Potency,Tov-21-G,14.1 µM (active)
same,Potency,Tov112D,inactive
O=C(Nc1ccc(CN2CCOCC2)cc1)c1ccc(-c2cccc(Cl)c2)o1,Potency,Tov-21-G,inactive
same,Potency,Tov112D,inactive

# From PubChem BioAssay (NCATS)
